In PubChem BioAssay (NCI):
Compounds without any hit were thinned out: in the full panel of roughly 79,000, 15% have a hit. Values without a mark were called inactive. Active and inactive are the calls of the source. Cut-off read from the data, not from the text of the source: active = growth inhibition above about 70%; inactive = the rest.

What was measured:
[1] = NCI Yeast Anticancer Drug Screen. Data for the rad50 strain (AID 155);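 note: 0% = growth of vehicle-only cultures of the same strain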; conditions: S. cerevisiae rad50 strain growth inhibition, hits give high values
How it was run: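 Readout: growth inhibition relative to vehicle-treated cultures. Compound exposure was carried out in a genetically defined yeast strain deficient in DNA damage repair.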

[2] = NCI Yeast Anticancer Drug Screen. Data for the mec2-1 strain (AID 157); conditions: S. cerevisiae mec2-1 strain, hits give high values
How it was run: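 Cells of the genetically defined mec2-1 yeast strain are incubated with test compound. Inhibition of growth is calculated against vehicle-treated controls.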

[3] = NCI Yeast Anticancer Drug Screen. Data for the sgs1 mgt1 strain (AID 161);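 note: 0% = growth of cultures given vehicle only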; conditions: S. cerevisiae sgs1 mgt1 strain, hits give high values
How it was run: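 Inhibition of yeast growth, normalised to vehicle-treated controls, is reported for a strain bearing genetic alterations in DNA damage repair.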

[4] = NCI Yeast Anticancer Drug Screen. Data for the cln2 rad14 strain (AID 165);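 note: 0% = growth equal to vehicle treated cultures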; conditions: S. cerevisiae cln2 rad14 strain, hits give high values
How it was run: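 The screen exposed genetically defined yeast (cln2 rad14) to test compounds and scored growth inhibition relative to vehicle-treated controls.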

[5] = NCI Yeast Anticancer Drug Screen. Data for the bub3 strain (AID 167); conditions: S. cerevisiae bub3 mutant strain, hits give high values
How it was run: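 Readout: yeast growth inhibition, expressed relative to vehicle-only wells. The test organism is a mutant strain from a panel with lesions in DNA repair or checkpoint genes.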

[6] = NCI Yeast Anticancer Drug Screen. Data for the mlh1 rad18 strain (AID 175); conditions: S. cerevisiae mlh1 rad18 strain growth inhibition, hits give high values
How it was run: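 Compound-treated yeast growth, normalised to vehicle controls. Strain bears defined DNA repair mutations.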

[7] = at 5.0 µM (retest, dose inferred, filed as 0.5)
[8] = at 50.0 µM (retest, dose inferred, filed as 5.0)

Row | Compound | growth inhibition [1, 7] | growth inhibition [1, 8] | growth inhibition ([1]; at 50.0 µM) | growth inhibition [2, 7] | growth inhibition [2, 8] | growth inhibition ([2]; at 50.0 µM) | growth inhibition [3, 7] | growth inhibition [3, 8] | growth inhibition ([3]; at 50.0 µM) | growth inhibition [4, 7] | growth inhibition [4, 8] | growth inhibition ([4]; at 50.0 µM) | growth inhibition [5, 7] | growth inhibition [5, 8] | growth inhibition ([5]; at 50.0 µM) | growth inhibition [6, 7] | growth inhibition [6, 8] | growth inhibition ([6]; at 50.0 µM)
1 | Cc1ccc(-c2c(C#N)c(-c3ccccc3)n(NS(=O)(=O)c3ccc(C)cc3)c(=O)c2C#N)cc1 | 26% | 73% (active) | 73.5% (active) | 28% | 67% | 79.1% (active) | 35% | 70% (active) | 81% (active) | 52% | 68% | 80.8% (active) | 51% | 70% (active) | 81.7% (active) | 34% | 72% (active) | 77.2% (active)
2 | COc1ccc(/C=C2\CCC(CN(C)C)C2=O)cc1 (stereo not given) | 19% | 89% (active) | 93.8% (active) | 19% | 99% (active) | 93.3% (active) | 33% | 99% (active) | 93.2% (active) | 27% | 48% | 91.8% (active) | 36% | 99% (active) | 92.6% (active) | 24% | 98% (active) | 88.8% (active)
3 | C=C1C(=O)OC2C/C(C)=C/CC/C(C)=C/CCC3(COC(C)=O)OC3CC12 (stereo not given) | 4% | 98% (active) | 92.7% (active) | 14% | 98% (active) | 94.2% (active) | 10% | 97% (active) | 94.2% (active) | 1% | 95% (active) | 92.5% (active) | 11% | 97% (active) | 93.2% (active) | 37% | 98% (active) | 92.8% (active)
4 | O=C(/C=C\c1cc(Br)ccc1O)/C=C/c1cc(Br)ccc1O | 58% | 90% (active) | 76.8% (active) | 95% (active) | 91% (active) | 75.8% (active) | 80% (active) | 91% (active) | 73.3% (active) | 36% | 88% (active) | 36.4% | 95% (active) | 91% (active) | 89% (active) | 48% | 86% (active) | 75% (active)
5 | CCCCCCCCCN(CCCCCCCCC)CC(O)c1cc2c(c3ccccc13)CCCC2 (stereo not given) | 9% | 93% (active) | 99% (active) | 38% | 96% (active) | 91% (active) | 53% | 97% (active) | 99% (active) | 7% | 90% (active) | 98.9% (active) | 11% | 93% (active) | 95.8% (active) | 46% | 95% (active) | 98.8% (active)
6 | CCC1OC(OC)C=CC1=O (stereo not given) | -1% | -8% | 90% (active) | -10% | -25% | 94% (active) | -14% | -19% | 90.2% (active) | 18% | 15% | 90.5% (active) | -6% | -15% | 90.3% (active) | -16% | -30% | 91.8% (active)
7 | COc1ccc2c(c1OC)C(C(Cl)(Cl)Cl)N1CCc3cc4c(cc3C1=C2)OCO4 (stereo not given) | 15% | 54% | 67.2% | 7% | 71% (active) | 74.5% (active) | 7% | 72% (active) | 78.4% (active) | 33% | 80% (active) | 80% (active) | 20% | 86% (active) | 80.8% (active) | 11% | 66% | 62.1%
8 | CC[N+]1=C(/C=C\c2cc(C)c3cccnc3c2O)C(C)(C)c2ccccc21 | 0% | 98% (active) | 53.9% | -2% | 98% (active) | 48.7% | -6% | 98% (active) | 48.1% | -4% | 98% (active) | 77% (active) | -5% | 98% (active) | 93.2% (active) | 0% | 97% (active) | 51.7%
9 | Cn1cc(NC(=O)c2cc(NC(=O)CCCCCCCCCCC(=O)Nc3cc(C(=O)Nc4cc(C(=O)NCCC(=N)N)n(C)c4)n(C)c3)cn2C)cc1C(=O)NCCC(=N)N | 92% (active) | 98% (active) | 89.5% (active) | 95% (active) | 98% (active) | 92% (active) | 95% (active) | 99% (active) | 92% (active) | 72% (active) | 97% (active) | 91.4% (active) | 96% (active) | 98% (active) | 91% (active) | 92% (active) | 97% (active) | 90.2% (active)
10 | S=C1Nc2cnc3ccccc3c2SC1c1ccccc1 (stereo not given) | -5% | 98% (active) | 87% (active) | 7% | 98% (active) | 92% (active) | -15% | 98% (active) | 87.8% (active) | -9% | 98% (active) | 90.3% (active) | -8% | 98% (active) | 90.8% (active) | 4% | 98% (active) | 85.3% (active)
11 | c1cc(C2=NCCN2)ccc1Nc1ccc(-c2cc3ccc(C4=NCCN4)cc3[nH]2)cc1 | 99% (active) | 99% (active) | 58.1% | 99% (active) | 98% (active) | 99.2% (active) | 99% (active) | 99% (active) | 51.3% | 99% (active) | 99% (active) | 98.9% (active) | 99% (active) | 99% (active) | 99.3% (active) | 99% (active) | 99% (active) | 98.5% (active)
12 | O=C1CCSC(=S)N1c1ccc(N=Nc2ccccc2)cc1 | 57% | 94% (active) | 75.4% (active) | 9% | 91% (active) | 97.6% (active) | 20% | 94% (active) | 97.2% (active) | 11% | 13% | 84% (active) | 0% | 4% | 93.5% (active) | 18% | 94% (active) | 94.5% (active)
13 | N#CSCc1ccc(CSC#N)c(Cl)c1 | 10% | 93% (active) | 59.7% | 0% | 91% (active) | 40.4% | 18% | 91% (active) | 41% | 4% | 88% (active) | 60.8% | 11% | 98% (active) | 39.1% | 4% | 96% (active) | 93.3% (active)
14 | CC(=O)Oc1cc2c(cc1OC(C)=O)OCC(c1ccccc1)C2 (stereo not given) | 2% | 45% | 69.3% | 5% | 48% | 56.3% | 4% | 60% | 76.5% (active) | 3% | 20% | 35.9% | 41% | 93% (active) | 94.8% (active) | -10% | 53% | 63.4%
15 | COc1cc(C(=O)NC(CCC(=O)O)C(=O)O)ccc1N(C)Cc1cnc2nc(N)nc(N)c2n1 (stereo not given) | -4% | 66% | 89.8% (active) | -3% | 93% (active) | 97.2% (active) | -7% | 44% | 83.8% (active) | 2% | -10% | -21.4% | -6% | -6% | 40.4% | -51% | 29% | 74.1% (active)
16 | CCCCN(CCC=C1c2ccccc2Oc2ccccc21)CCCC | 7% | 99% (active) | 99.7% (active) | 4% | 99% (active) | 99.7% (active) | 9% | 99% (active) | 99.7% (active) | 4% | 99% (active) | 99% (active) | 6% | 99% (active) | 11.7% | 5% | 99% (active) | 99.6% (active)
17 | O=[N+]([O-])c1ccc(-n2ncc3cccnc32)c([N+](=O)[O-])c1 | 1% | 99% (active) | 99% (active) | -12% | 99% (active) | 93.6% (active) | 2% | 100% (active) | 99.3% (active) | -1% | 98% (active) | 46.9% | 33% | 99% (active) | 92% (active) | 26% | 100% (active) | 99.5% (active)
18 | NNCc1cc(Cl)c2cccnc2c1O | 18% | 96% (active) | 98.8% (active) | 6% | 99% (active) | 98.8% (active) | 7% | 98% (active) | 98.5% (active) | -8% | 98% (active) | 97.5% (active) | -1% | 98% (active) | 99% (active) | 9% | 98% (active) | 98.7% (active)
19 | COc1ccc(OC)c(N=Nc2c(C)[nH]n(C(N)=S)c2=O)c1 | -6% | 47% | 79.3% (active) | -3% | 34% | 19% | 7% | 34% | 80.7% (active) | -2% | 27% | 10.6% | -14% | 26% | 42.1% | 11% | 25% | 66.7%
20 | CC(=O)N1c2ccccc2C2=NN=C(N(C)C)SC21 (stereo not given) | 6% | 98% (active) | 85.3% (active) | -15% | 98% (active) | 90% (active) | 0% | 98% (active) | 83.8% (active) | -20% | 97% (active) | 83.8% (active) | -14% | 99% (active) | 87.3% (active) | 1% | 97% (active) | 80.5% (active)
